The full data set covers some 7,900 targets. This sample favours those with a hit. About 0.6% of all pairs of compound and target were hits.
What was measured:
Assay in all cases: log2 fold change, soluble protein after heating vs DMSO (PISA); higher = thermal stabilisation; K562 cells, 10 uM, 30 min; active = over 0.2 and 3.5 SD of the protein, either way, in both replicates (recomputed)
erlotinib = compound: C#Cc1cccc(Nc2ncnc3cc(OCCOC)c(OCCOC)cc23)c1 [erlotinib]
How it was run: (§1)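 Soluble protein was defined as the supernatant after 21,000xg for 90 min. It came from K562 cells at 2×10^6 cells/mL given 10 μM compound for 30 min, heated in aliquots for 3 min across 48°C-58°C, pooled, and extracted in PBS with 0.5% NP-40 at 4°C, and was quantified by TMTpro 16plex LC-MS/MS with equalised channel sums. Thermal stability against control samples, from duplicates, is reported as log2 fold change.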

[1] = compound: C1=CC(=C(C=C1Cl)C2=NC3=NC=CN=C3C(=N2)NC4=CC=NC=C4)F
How it was run: as §1

[2] = compound: C1=CC(=CC=C1C2=NC3=C(N2)C=C(C=C3)C(=O)N)OC4=CC=C(C=C4)Cl
How it was run: as §1

[3] = compound: C1=CC2=NC=CN=C2C=C1/C=C/3\C(=O)NC(=O)S3
How it was run: as §1

[4] = compound: C1=CC=C(C=C1)C2=NC(=C(N2)C3=CC=NC=C3)C4=CC(=C(C=C4)Cl)O
How it was run: as §1

[5] = compound: C1CCN(C1)C(=O)NC2=CC=CC(=C2)NC3=NC=C(C(=N3)NCCC4=CN=CN4)Br
How it was run: as §1

[6] = compound: C1CN(CCC1(CC2=CC=C(C=C2)Cl)N)C3=NC=NC4=C3C=CN4
How it was run: as §1

IRAK-1-4 Inhibitor I = compound: C1COCCN1CCN2C3=CC=CC=C3N=C2NC(=O)C4=CC(=CC=C4)[N+](=O)[O-] [IRAK-1-4 Inhibitor I]
How it was run: as §1

ibrutinib = compound: C=CC(=O)N1CCC[C@@H](n2nc(-c3ccc(Oc4ccccc4)cc3)c3c(N)ncnc32)C1 [ibrutinib]
How it was run: as §1

ralimetinib = compound: CC(C)(C)Cn1c(N)nc2ccc(-c3[nH]c(C(C)(C)C)nc3-c3ccc(F)cc3)nc21 [ralimetinib]
How it was run: as §1

[7] = compound: CC(C)(O)CC(=O)NCCn1ccc2ncnc(Nc3ccc(Oc4cccc(C(F)(F)F)c4)c(Cl)c3)c21
How it was run: as §1

[8] = compound: CC(C)C1=C2N=C(C=C(N2N=C1)NCC3=CC=CC=C3)NCCCCCCN
How it was run: as §1

[9] = compound: CC(C)C[C@@H](C=O)NC(=O)[C@H](CC(C)C)NC(=O)[C@H](CC(C)C)NC(=O)OCc1ccccc1
How it was run: as §1

pinometostat = compound: CC(C)N(C[C@H]1O[C@@H](n2cnc3c(N)ncnc32)[C@H](O)[C@@H]1O)[C@H]1C[C@@H](CCc2nc3cc(C(C)(C)C)ccc3[nH]2)C1 [pinometostat]
How it was run: as §1

[10] = compound: CC1=C(C(CC(=O)N1)C2=CC=C(C=C2)C(F)(F)F)C(=O)NC3=C(C=C4C(=C3)C=NN4)F
How it was run: as §1

[11] = compound: CC1=C(C2=C(C=C1)C(=O)C3=CC=CC=C3N2CCCN)C
How it was run: as §1

[12] = compound: C/C(=N\NC(=O)C1=CC(=CC=C1)S(=O)(=O)N2CCOCC2)/C3=C(C=CC(=C3)Cl)O
How it was run: as §1

[13] = compound: C1=CC2=C(C=CC(=C2)/C=C\3/C(=O)NC(=NCC4=CC=CS4)S3)N=C1
How it was run: as §1

[14] = compound: C1=CC=C2C(=C1)C3=NNC4=CC=CC(=C43)C2=O
How it was run: as §1

[15] = compound: CC(=O)c1cnc2ccc(-c3cc(Cl)c(O)c(Cl)c3)nc2c1N[C@H]1CC[C@H](CN(C)C)CC1
How it was run: as §1

Measured: log2 fold change

CCDC57 (UniProt Q2TAC2)
inactive: erlotinib 0.044 | [1] 0.031 | [2] -0.051 | [3] -0.021 | [4] 0.003 | [5] 0.012 | [6] 0.026 | IRAK-1-4 Inhibitor I 0.067 | ibrutinib -0.021 | ralimetinib 0.005 | [7] -0.007 | [8] 0.041 | [9] 0.05 | pinometostat -0.04 | [10] 0.042 | [11] 0.012

CSNK1A1 isoform 3 (UniProt P48729)
inactive: [3] 0.111 | ibrutinib 0.029

CCDC187, A0A1W2PQX5
inactive: [12] -0.124 | [1] -0.079 | [13] 0.169 | [4] -0.055 | [14] 0.013 | [15] -0.14 | ralimetinib -0.237 | [7] 0.201 | [9] 0.001 | [10] -0.11

CEP128 (UniProt Q6ZU80)
UniProt Q6ZU80, sequence (Q6ZU80 whole entry, looked up): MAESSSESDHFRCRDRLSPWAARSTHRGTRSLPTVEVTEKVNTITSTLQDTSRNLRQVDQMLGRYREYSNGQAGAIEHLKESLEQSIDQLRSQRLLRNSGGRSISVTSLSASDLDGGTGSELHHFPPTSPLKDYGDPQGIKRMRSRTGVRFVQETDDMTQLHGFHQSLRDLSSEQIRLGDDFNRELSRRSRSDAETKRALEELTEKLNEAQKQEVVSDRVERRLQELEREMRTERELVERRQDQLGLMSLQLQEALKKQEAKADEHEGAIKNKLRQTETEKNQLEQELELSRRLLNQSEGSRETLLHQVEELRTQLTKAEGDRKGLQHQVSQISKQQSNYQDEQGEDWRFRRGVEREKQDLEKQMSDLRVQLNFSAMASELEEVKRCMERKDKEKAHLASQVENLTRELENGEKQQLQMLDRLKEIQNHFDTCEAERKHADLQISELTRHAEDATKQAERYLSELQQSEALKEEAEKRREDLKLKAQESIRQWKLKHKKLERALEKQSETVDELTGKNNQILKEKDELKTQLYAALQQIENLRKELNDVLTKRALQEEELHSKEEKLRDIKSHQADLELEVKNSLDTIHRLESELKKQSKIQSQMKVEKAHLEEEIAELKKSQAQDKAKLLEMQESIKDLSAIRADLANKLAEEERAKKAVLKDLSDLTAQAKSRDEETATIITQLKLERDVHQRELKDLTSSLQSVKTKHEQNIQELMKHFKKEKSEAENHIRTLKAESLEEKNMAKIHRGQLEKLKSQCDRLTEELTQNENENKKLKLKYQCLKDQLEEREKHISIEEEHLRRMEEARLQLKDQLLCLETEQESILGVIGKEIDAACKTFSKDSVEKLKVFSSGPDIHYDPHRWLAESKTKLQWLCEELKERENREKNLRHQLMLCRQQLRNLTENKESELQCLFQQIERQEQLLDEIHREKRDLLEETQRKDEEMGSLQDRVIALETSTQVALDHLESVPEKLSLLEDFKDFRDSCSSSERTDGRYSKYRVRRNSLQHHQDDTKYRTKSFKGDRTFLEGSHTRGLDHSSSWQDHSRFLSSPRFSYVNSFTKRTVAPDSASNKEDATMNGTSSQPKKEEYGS
inactive: [12] -0.163 | [13] 0.199 | [3] 0.158 | [14] -0.037 | [5] 0.141 | [6] -0.003 | IRAK-1-4 Inhibitor I -0.149 | ibrutinib -0.055 | [15] -0.022 | pinometostat 0.012 | [11] 0.1

CRLS1 (UniProt Q9UJA2)
UniProt Q9UJA2, sequence (Q9UJA2 whole entry, looked up): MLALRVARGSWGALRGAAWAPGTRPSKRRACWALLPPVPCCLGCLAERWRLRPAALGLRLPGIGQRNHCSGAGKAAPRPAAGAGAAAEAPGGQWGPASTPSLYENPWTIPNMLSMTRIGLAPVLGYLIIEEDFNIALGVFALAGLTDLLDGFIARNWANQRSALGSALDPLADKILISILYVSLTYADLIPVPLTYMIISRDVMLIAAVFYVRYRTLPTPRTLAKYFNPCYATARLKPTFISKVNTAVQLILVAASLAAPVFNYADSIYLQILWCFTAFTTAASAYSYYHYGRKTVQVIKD
inactive: erlotinib -0.034 | [2] 0.019 | [5] -0.019 | [6] 0.074 | IRAK-1-4 Inhibitor I -0.03 | [8] 0.036 | pinometostat -0.071 | [10] -0.032 | [11] -0.005

C6orf120 (UniProt Q7Z4R8)
UniProt Q7Z4R8, sequence (Q7Z4R8 whole entry, looked up): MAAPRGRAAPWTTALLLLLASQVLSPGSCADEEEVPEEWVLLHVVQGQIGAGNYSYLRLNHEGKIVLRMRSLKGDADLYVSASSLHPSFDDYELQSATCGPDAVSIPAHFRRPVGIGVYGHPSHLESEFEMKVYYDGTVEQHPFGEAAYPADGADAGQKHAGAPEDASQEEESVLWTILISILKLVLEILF
inactive: erlotinib -0.2 | [2] 0.134 | [3] -0.003 | [4] -0.009 | [5] 0.005 | [6] 0.028 | IRAK-1-4 Inhibitor I 0.116 | ibrutinib -0.003 | ralimetinib 0.015 | [8] -0.19 | [9] -0.003 | pinometostat -0.023 | [10] 0.062 | [11] 0.002

CFAP58 (UniProt Q5T655)
UniProt Q5T655, sequence (Q5T655 whole entry, looked up): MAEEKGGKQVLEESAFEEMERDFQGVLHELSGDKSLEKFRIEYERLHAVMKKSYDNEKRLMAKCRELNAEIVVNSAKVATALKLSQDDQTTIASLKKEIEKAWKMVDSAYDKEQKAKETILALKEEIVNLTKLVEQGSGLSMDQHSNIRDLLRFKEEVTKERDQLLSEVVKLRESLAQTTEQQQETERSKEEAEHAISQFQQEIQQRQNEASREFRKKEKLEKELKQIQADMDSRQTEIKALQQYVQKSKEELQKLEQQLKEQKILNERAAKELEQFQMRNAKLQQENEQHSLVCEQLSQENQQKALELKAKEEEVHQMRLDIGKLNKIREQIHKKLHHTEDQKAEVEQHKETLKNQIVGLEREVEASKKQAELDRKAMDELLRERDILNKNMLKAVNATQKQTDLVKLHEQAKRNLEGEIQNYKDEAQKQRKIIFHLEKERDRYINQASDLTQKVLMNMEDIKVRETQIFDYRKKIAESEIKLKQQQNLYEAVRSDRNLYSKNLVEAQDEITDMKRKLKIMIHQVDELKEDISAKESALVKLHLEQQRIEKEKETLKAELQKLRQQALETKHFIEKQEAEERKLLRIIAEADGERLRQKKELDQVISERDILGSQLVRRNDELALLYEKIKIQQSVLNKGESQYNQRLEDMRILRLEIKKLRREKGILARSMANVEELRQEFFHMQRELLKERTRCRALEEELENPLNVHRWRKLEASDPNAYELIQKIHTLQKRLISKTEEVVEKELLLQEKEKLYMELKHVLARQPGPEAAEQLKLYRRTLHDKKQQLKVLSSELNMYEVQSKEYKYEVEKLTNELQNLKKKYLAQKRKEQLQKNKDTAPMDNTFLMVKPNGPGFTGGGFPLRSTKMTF
inactive: [4] 0.047 | ralimetinib -0.04 | [9] -0.035

COMMD1 (UniProt Q8N668)
UniProt Q8N668, sequence (Q8N668 whole entry, looked up): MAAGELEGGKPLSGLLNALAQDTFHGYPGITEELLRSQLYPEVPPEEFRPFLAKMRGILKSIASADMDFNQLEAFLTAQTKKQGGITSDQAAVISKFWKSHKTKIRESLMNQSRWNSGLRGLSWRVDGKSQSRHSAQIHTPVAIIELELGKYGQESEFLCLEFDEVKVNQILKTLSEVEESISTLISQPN
inactive: erlotinib -0.136 | [1] -0.241 | [2] 0.15 | [3] -0.088 | [4] 0.066 | [5] 0.037 | [6] -0.083 | IRAK-1-4 Inhibitor I -0.033 | ibrutinib -0.083 | ralimetinib 0.036 | [7] 0.06 | [8] -0.177 | [9] 0.19 | pinometostat 0.046 | [10] 0.027 | [11] 0.006

CASP9 (UniProt P55211)
inactive: [12] 0.059 | [1] -0.016 | [13] -0.049 | [4] -0.02 | [14] 0.048 | [5] -0.054 | [6] -0.218 | IRAK-1-4 Inhibitor I 0.03 | [15] -0.096 | ralimetinib 0.008 | [7] -0.043 | [9] 0.053 | pinometostat 0.03 | [10] -0.071 | [11] -0.206

CASP10 isoform 4 (UniProt Q92851)
UniProt Q92851, sequence (Q92851 whole entry, looked up): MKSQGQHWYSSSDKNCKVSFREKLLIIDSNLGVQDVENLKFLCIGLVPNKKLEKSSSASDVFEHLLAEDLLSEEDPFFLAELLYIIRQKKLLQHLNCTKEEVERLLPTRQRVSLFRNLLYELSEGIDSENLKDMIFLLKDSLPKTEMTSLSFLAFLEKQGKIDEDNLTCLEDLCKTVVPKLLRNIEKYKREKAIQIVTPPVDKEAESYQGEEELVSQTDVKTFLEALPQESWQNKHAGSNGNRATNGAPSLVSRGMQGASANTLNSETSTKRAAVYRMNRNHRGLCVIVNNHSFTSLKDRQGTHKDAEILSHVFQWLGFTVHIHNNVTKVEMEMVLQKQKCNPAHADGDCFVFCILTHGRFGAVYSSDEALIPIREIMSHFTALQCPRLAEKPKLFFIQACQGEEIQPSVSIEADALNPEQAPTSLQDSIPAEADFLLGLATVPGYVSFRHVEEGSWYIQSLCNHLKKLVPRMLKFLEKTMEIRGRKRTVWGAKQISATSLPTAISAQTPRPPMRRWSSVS
inactive: [12] 0.138 | [1] 0.026 | [13] 0.124 | [3] -0.046 | [4] 0.051 | [14] -0.04 | [5] -0.13 | [6] -0.21 | IRAK-1-4 Inhibitor I -0.132 | ibrutinib -0.083 | [15] 0.083 | ralimetinib 0.095 | [7] -0.13 | [9] -0.015 | pinometostat 0.047 | [10] 0.021 | [11] 0.262

CASP7 isoform 3 (UniProt P55210)
inactive: erlotinib 0.133 | [1] -0.105 | [2] 0.217 | [3] 0.118 | ibrutinib -0.005 | [7] -0.003 | [8] 0.035 | [10] 0.064

CD68 (UniProt P34810)
UniProt P34810, sequence (P34810 whole entry, looked up): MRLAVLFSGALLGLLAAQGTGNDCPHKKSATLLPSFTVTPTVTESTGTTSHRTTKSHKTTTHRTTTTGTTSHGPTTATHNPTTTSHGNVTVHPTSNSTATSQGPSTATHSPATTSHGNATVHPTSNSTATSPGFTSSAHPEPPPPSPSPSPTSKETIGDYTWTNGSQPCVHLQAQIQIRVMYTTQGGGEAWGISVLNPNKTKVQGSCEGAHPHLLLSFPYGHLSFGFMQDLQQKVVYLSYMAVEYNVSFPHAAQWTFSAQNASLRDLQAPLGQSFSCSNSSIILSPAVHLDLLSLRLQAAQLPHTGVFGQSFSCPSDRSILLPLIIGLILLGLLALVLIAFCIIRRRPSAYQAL
inactive: erlotinib -0.13 | [2] 0.022 | [3] 0.094 | ibrutinib 0.057
active: [8] -0.535

CS (UniProt F8VU34)
inactive: [3] 0.06 | ibrutinib -0.137

CARD9 (UniProt Q9H257)
inactive: erlotinib -0.173 | [12] 0.211 | [2] 0.056 | [13] -0.184 | [4] 0.129 | [14] -0.058 | IRAK-1-4 Inhibitor I -0.181 | [15] -0.255 | ralimetinib 0.15 | [8] 0.071 | [9] 0.178 | pinometostat 0.202

CA1 (UniProt E5RIF9)
inactive: [1] 0.096 | [3] 0.135 | [5] 0.014 | [6] -0.453 | ibrutinib 0.161 | [7] -0.052 | [11] -0.02

CNRIP1 (UniProt Q96F85)
UniProt Q96F85, sequence (Q96F85 whole entry, looked up): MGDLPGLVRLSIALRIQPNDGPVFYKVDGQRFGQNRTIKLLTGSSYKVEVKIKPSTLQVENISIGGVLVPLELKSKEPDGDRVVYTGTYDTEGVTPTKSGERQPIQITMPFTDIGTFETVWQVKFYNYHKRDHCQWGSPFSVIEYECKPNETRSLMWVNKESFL
inactive: erlotinib -0.065 | [1] 0.045 | [2] 0.045 | [4] -0.115 | ralimetinib -0.051 | [7] -0.255 | [8] 0.034 | [9] 0.116 | [10] 0.165

COPS3 isoform 2 (UniProt Q9UNS2)
inactive: [12] -0.24 | [1] -0.075 | [13] 0.214 | [3] -0.125 | [4] -0.568 | [14] -0.126 | [5] 0.176 | [6] -0.052 | IRAK-1-4 Inhibitor I 0.098 | ibrutinib -0.015 | [15] -0.191 | ralimetinib -0.214 | [7] -0.097 | [9] 0.258 | pinometostat 0.071 | [10] 0.046 | [11] 0.053

CRTC3 (UniProt Q6UUV7)
UniProt Q6UUV7, sequence (Q6UUV7 whole entry, looked up): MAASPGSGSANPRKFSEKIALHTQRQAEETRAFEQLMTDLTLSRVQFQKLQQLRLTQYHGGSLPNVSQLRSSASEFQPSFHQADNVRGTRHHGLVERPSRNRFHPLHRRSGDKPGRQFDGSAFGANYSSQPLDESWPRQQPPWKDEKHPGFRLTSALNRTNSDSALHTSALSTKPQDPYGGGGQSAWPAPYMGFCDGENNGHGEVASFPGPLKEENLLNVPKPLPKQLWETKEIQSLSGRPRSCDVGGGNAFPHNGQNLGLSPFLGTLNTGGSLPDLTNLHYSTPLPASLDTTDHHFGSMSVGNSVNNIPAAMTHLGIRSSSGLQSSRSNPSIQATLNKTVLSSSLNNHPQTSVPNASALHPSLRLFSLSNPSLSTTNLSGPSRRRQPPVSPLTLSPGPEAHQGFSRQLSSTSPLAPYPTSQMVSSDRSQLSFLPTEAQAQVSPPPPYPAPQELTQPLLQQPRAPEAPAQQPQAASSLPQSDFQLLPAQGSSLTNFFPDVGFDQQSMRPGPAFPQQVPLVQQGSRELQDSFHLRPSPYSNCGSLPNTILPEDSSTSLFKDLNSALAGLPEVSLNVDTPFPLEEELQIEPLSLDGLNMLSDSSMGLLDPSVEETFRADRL
inactive: [1] 0.04 | [3] 0.094 | [4] -0.146 | [5] 0.02 | [6] 0.075 | ibrutinib -0.035 | ralimetinib 0.048 | [7] -0.104 | [9] 0.042 | [11] 0

CNN1 (UniProt P51911)
inactive: [12] 0.062 | [1] 0.055 | [13] 0.063 | [14] 0.041 | [5] -0.129 | [6] 0.118 | [15] -0.086 | [7] -0.071 | [10] 0.144 | [11] 0.145

CCNL1 (UniProt Q9UK58)
UniProt Q9UK58, sequence (Q9UK58 whole entry, looked up): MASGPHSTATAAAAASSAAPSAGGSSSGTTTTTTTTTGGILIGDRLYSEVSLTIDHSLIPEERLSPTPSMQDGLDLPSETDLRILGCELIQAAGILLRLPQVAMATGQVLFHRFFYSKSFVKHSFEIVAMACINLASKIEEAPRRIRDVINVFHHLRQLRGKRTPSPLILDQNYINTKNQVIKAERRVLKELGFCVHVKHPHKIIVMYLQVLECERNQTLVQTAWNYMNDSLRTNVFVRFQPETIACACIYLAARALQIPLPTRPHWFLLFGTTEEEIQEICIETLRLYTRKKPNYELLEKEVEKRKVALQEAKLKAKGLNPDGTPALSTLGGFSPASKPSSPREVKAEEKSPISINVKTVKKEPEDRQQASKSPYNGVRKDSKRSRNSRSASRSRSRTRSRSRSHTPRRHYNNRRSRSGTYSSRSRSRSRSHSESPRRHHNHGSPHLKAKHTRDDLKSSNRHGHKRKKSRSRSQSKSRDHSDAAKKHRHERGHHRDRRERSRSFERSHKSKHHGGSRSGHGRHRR
inactive: erlotinib -0.001 | [2] 0.094 | [8] -0.188

CCDC167 (UniProt Q9P0B6)
UniProt Q9P0B6, sequence (Q9P0B6 whole entry, looked up): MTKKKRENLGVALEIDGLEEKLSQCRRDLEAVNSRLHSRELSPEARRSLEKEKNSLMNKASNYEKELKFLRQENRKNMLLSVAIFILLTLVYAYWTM
inactive: erlotinib 0.068 | [1] 0.008 | [2] -0.041 | [3] 0.054 | [4] 0.072 | [5] 0.054 | [6] 0.224 | IRAK-1-4 Inhibitor I -0.056 | ibrutinib 0.013 | ralimetinib -0.028 | [7] 0.163 | [8] -0.258 | [9] 0.061 | pinometostat 0.052 | [10] 0.034 | [11] 0.021
